This passage reports inhibition results from PubChem BioAssay AID2661 (Broad Institute, 2010).

The whole screen tested about 320,000 compounds, of which about 240 (0.075%) were called active.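 How the source made its calls: active means inhibition at or above 25%, using the most active replicate where run in duplicate; inactive means inhibition below 25%.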 Many of the other results were omitted from the sample, so actives are more common in it than they were.

Serine/threonine-protein kinase 33 (Homo sapiens), sequence (Q9BYT3 whole entry, looked up): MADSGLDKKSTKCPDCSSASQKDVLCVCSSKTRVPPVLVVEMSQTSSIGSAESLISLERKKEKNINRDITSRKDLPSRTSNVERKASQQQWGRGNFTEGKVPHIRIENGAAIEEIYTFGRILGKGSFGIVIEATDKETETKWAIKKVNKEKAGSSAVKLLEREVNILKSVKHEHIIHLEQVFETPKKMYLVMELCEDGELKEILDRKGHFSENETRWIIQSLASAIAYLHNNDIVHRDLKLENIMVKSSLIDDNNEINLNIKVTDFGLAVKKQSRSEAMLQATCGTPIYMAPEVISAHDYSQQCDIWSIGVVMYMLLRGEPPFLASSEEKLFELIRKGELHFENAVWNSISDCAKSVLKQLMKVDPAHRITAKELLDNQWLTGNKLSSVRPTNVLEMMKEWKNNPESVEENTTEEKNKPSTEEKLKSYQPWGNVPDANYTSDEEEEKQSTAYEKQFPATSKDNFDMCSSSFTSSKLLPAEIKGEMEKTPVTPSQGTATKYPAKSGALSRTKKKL

The assay has as its target Serine/threonine-protein kinase 33 (Homo sapiens) (UniProt Q9BYT3). Briefly: inhibitors of purified STK33 kinase, primary screen, biochemical, ADP-Glo luminescence, homogeneous, cell-free (AID 2661). The conditions noted are these: purified STK33, MBP phosphorylation, at 10 µM, active compounds read high.
`COc1cc(N=Cc2c(O)[nH]c3ccccc23)cc(OC)c1OC`: the inhibition was 58.4% (active).
As for `C=CCC[C@@H](Cc1ccc(F)cc1)C(=O)O[C@H](CNC(=O)[C@H](CC=C)CC(=O)N(CCO)Cc1ccccc1)c1ccccc1`, the figure is -2.71% (inactive).
In the case of `CCOC(=O)COc1cc(OCC(=O)OCC)c2c(=O)cc(-c3ccccc3)oc2c1` it was -0.944% (inactive); in that of `Cn1c(N)c(C(=O)COC(=O)c2ccc3ccccc3c2)c(=O)n(C)c1=O`, -1.35% (inactive); in that of `O=C(N[C@@H]1C/C=C\C[C@@H](CC(=O)N(CCO)Cc2ccccc2)C(=O)N[C@H](Cc2ccccc2)COC1=O)OCC1c2ccccc2-c2ccccc21`, -2.32% (inactive).
As for `N=c1c2c(-c3ccccc3)c(-c3ccccc3)n(Cc3ccccc3)c2ncn1CCCO`, the figure is -0.27% (inactive); as for `Cc1ccc(C(=O)OCC(=O)N2CCCCCC2)cc1S(=O)(=O)N1CCOCC1`, -2.28% (inactive); as for `CCN(c1ccccc1)S(=O)(=O)c1ccc(C(=O)Nc2ccccc2OC)cc1`, -0.186% (inactive).
With `COc1cccc2sc3cc(NCC[C@@H]4CCCN4C)ccc3c(=O)c12`, the inhibition was 4.13% (inactive).
For the compound `O=C(COC(=O)CSc1ccccc1)Nc1ccc(F)cc1F`, the inhibition is -1.54% (inactive).
In the case of `CCOC(=O)COc1cc(O)c2c(=O)cc(-c3ccccc3)oc2c1` it was 1.27% (inactive); in that of `C[C@H](CO)N1C[C@H](C)[C@@H](CN(C)S(=O)(=O)c2ccc(F)cc2)Oc2ccc(NC(=O)CCC(F)(F)F)cc2C1=O`, -3.43% (inactive); in that of `CCN(C[C@H]1N[C@@](Cc2ccccc2)(C(=O)OC)[C@H]2C(=O)N(Cc3ccccc3)C(=O)[C@@H]12)C(=O)c1ccc(C)cc1`, -0.0719% (inactive).
Regarding `COc1ccc(S(=O)(=O)N2CCOCC2)cc1NC(=O)CSc1nnc(NC2CC2)s1`, the inhibition was -0.646% (inactive).
As for `Cc1ccc(S(=O)(=O)N2[C@@H](c3ccc(Br)cc3)C(C(=O)O)=C[C@H]2CC2CCCC2)cc1`, the figure is -2.01% (inactive).
In the case of `COc1ccc(N=Cc2c(O)[nH]c3ccccc23)cc1OC` it was 52.5% (active).
In the case of `NS(=O)(=O)c1ccc(CNC(=S)NC(=O)c2ccco2)cc1` it was -0.0738% (inactive); in that of `COc1ccc(-c2nc3cnccn3c2NC2CCCCC2)cc1-c1cccc(Cl)c1`, 0.0525% (inactive); in that of `CCCCCCSc1ccc([C@@H]2[C@H]3C(=O)N(CC)C(=O)[C@H]3[C@]3(C(=O)OC)CCCCN23)cc1`, 1.08% (inactive).
With `COc1cc(SC)ccc1C(=O)NNC(=O)C1COc2ccccc2O1` (stereo not given), the inhibition is -1.07% (inactive).
As for `Cc1ccc(S(=O)(=O)N2CCCCC2)cc1NC(=O)CCNC(=O)c1ccccc1`, the figure is -0.0957% (inactive); as for `COC(=O)[C@]1(CC(C)C)N[C@H](c2ccc(SC3CCCCC3)cc2)[C@@H]2C(=O)N(C)C(=O)[C@@H]21`, -0.318% (inactive).
As for `Cc1ccc(C)c(S(=O)(=O)N2CCN(c3ncnc4sccc34)CC2)c1`, the figure is -3.05% (inactive).
In the case of `CCn1c(=O)c([N+](=O)[O-])c(NCc2ccc3c(c2)OCO3)c2ccccc21` it was 2.57% (inactive).
For `Cc1ccc(CNC(=O)COC(=O)C2CCC2)cc1`, the inhibition is -0.167% (inactive).
As for `COc1ccc2sc(-c3ccc(S(C)(=O)=O)cc3)c(C#Cc3cncn3C)c2c1`, the figure is -0.341% (inactive).
In the case of `C[C@H](CO)N1C[C@H](C)[C@@H](CN(C)C(=O)NC2CCCCC2)Oc2ccc(NC(=O)c3ccncc3)cc2C1=O` it was 0.225% (inactive); in that of `CC(=O)C(CC(=O)N1CCCC1)C(=O)Nc1ccc(Cl)cc1` (stereo not given), -0.972% (inactive); in that of `COc1cccc(NC(=O)COc2cccnc2[N+](=O)[O-])c1`, -0.0978% (inactive).
As for `CCN(C(=O)CSc1cccc[n+]1[O-])c1ccccc1`, the figure is -2.46% (inactive); as for `Cc1cccc(C(=O)OCC(=O)NC(C)C2CC3CCC2C3)c1O` (stereo not given), -0.0496% (inactive).
As for `CC(C)Cn1c(SCC(=O)Nc2ccc(Cl)cc2F)nc(O)cc1=O`, the inhibition is -0.953% (inactive).
`COc1ccc2[nH]c(C(=O)N/N=C/c3cc(OC)c(OC)c(OC)c3)cc2c1`: the inhibition is 2.65% (inactive).
In the case of `Cc1noc(C)c1NC(=O)Nc1ccc2c(c1)C(=O)N([C@H](C)CO)C[C@H](C)[C@@H](CN(C)S(=O)(=O)c1cn(C)cn1)O2` it was -0.91% (inactive).
As for `O=S(=O)(Nc1ncnc2sccc12)c1cccc(F)c1`, the figure is -0.694% (inactive); as for `O=C(CCc1ccc(S(=O)(=O)N2CCOCC2)cc1)OCC(=O)c1ccc(Br)cc1`, 2.88% (inactive); as for `CN(CC(=O)NCCc1ccc(S(N)(=O)=O)cc1)CC(=O)Nc1ccc(F)c(F)c1F`, -2.4% (inactive).
As for `COc1ccc(OC)c(NC(=O)COC(=O)Cc2ccsc2)c1`, the figure is 0.647% (inactive).
As for `COc1ccc2nc3n(c(=O)c2c1)-c1cc(C)ccc1C(=O)NC3Cc1ccc(O)cc1` (stereo not given), the inhibition is -0.57% (inactive).
As for `O=C1N[C@@H](c2ccccc2)COC(=O)[C@H](Cc2ccc(F)cc2)C/C=C\C[C@@H]1CC(=O)N(CCO)Cc1ccccc1`, the figure is 0.44% (inactive); as for `Cc1ccc(S(=O)(=O)Nc2ccc(F)c(S(=O)(=O)N3CCOCC3)c2)cc1`, -2.74% (inactive).
As to `COc1ccc(Br)cc1CN(C)C(=O)C1CC(=O)N(C2CCCC2)C1` (stereo not given), the inhibition is -1.57% (inactive).
Regarding `Cn1c(N)c(C(=O)COC(=O)c2cccc(S(=O)(=O)N3CCOCC3)c2)c(=O)n(C)c1=O`, the inhibition is -0.402% (inactive).
As for `O=C(COC(=O)c1cccnc1Cl)NC(=O)NC1CCCCC1`, the inhibition was -0.374% (inactive).
As for `COc1ccc(C(=O)COC(=O)C(O)c2ccccc2)c(OC)c1` (stereo not given), the figure is -0.118% (inactive).
As for `COc1ccc(-n2cnc3cc(C(=O)NC4CCCC4)ccc32)cc1`, the figure is -0.505% (inactive).
`O=C(CSc1nc2ccccc2c(=O)n1-c1ccccc1F)N1CCOCC1`: the inhibition is -0.216% (inactive).
In the case of `Cc1noc(C)c1C(=O)OC(C)C(=O)Nc1ccc2c(c1)OCO2` (stereo not given) it was -2.76% (inactive).
As for `COc1ccc(-c2sc3ccccc3c2-c2ccc(OCCN3CCOCC3)cc2)cc1`, the figure is -0.928% (inactive).
As for `COc1cc(C=NNC(=O)c2cccnc2)ccc1OC(=O)c1ccccc1F`, the figure is -0.897% (inactive); as for `O=C1OC[C@@H]2CCCN2C(=O)[C@H](CC(=O)N(CCO)Cc2ccccc2)C/C=C\CC[C@@H]1Cc1ccc(F)cc1`, -0.762% (inactive); as for `CC(C)n1cnc2c(Nc3cccc(Cl)c3)nc(N(CCO)CCCO)nc21`, 55.5% (active).
For `Fc1ccccc1-c1cc2cc3c(cc2cn1)OCO3`, the inhibition was 1.15% (inactive).
Consider `CCC(CO)Oc1cc(NC(=O)c2ccc(Cl)cc2)c2ncn(C(C)C)c2c1` (stereo not given), for which the inhibition is -0.728% (inactive).
In the case of `O=C(COc1ccccc1F)Nc1nc(-c2ccccn2)cs1` it was -1.01% (inactive).
